Results taken from PubChem BioAssay AID1159580 (chemical genetic matrix, 2015).
Where “and” joins values, the source holds several entries; their conditions need not be identical. Equal values may be shown once. Out of some 5,500 compounds screened, about 2,000 (36%) were called active. Another 18% or so got no clear call; they are omitted. No stated cut-off is given here; in the data, active means normalized growth mostly below about 0.91 (no sharp cut-off); inconclusive means no clear call, values can overlap the other calls; inactive means mostly above about 0.92. The list shows a part of the results.

Experiment: chemical genetic growth profiling, strain panel (AID 1159580);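 further: tested at 20 µM; growth read once vehicle control cultures reached saturation at 30 °C; 1 = growth at the plate median or of vehicle wells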
Conditions: S. cerevisiae deletion strains, growth OD
[1] = locus YAL040C, strain CLN3, stronger effect = lower value
[2] = locus YCL061C, strain MRC1 (second series), stronger effect = lower value
[3] = locus YER002W, strain NOP16, stronger effect = lower value
[4] = locus YJR075W, strain HOC1, stronger effect = lower value
[5] = locus YMR263W, strain SAP30, stronger effect = lower value
[6] = locus YNL153C, strain GIM3, stronger effect = lower value
[7] = locus YNL175C, strain NOP13, stronger effect = lower value
[8] = locus YNL197C, strain WHI3, stronger effect = lower value
[9] = locus YNL224C, strain SQS1, stronger effect = lower value
[10] = locus YOR083W, strain WHI5 (second series), stronger effect = lower value
[11] = locus YPL241C, strain CIN2, stronger effect = lower value

Measured: normalized growth

N[C@@H](CC(=O)O)C(=O)O
inactive: locus YAL013W, strain DEP1, stronger effect = lower value 1.01 | [1] 1.09 | [2] 1.01 | [3] 1.01 | [4] 1.01 | [5] 1 | [6] 1.02 | [7] 1 | [8] 1 | [9] 0.996 | [10] 0.955 | [11] 1.01

O=c1[nH]cnc2[nH]ncc12
inactive: locus YAL021C, strain ccr4, stronger effect = lower value 1.01 | locus YAL026C, strain drs2, stronger effect = lower value 1 | locus YAL030W, strain snc1, stronger effect = lower value 0.985 | [1] 1.01 | locus YBL061C, strain skt5, stronger effect = lower value 1 | locus YBR009C, strain hhf1, stronger effect = lower value 1 | locus YBR021W, strain FUR4, stronger effect = lower value 1.01 | locus YBR023C, strain chs3, stronger effect = lower value 1 | locus YBR171W, strain sec66, stronger effect = lower value 1.01 | locus YBR229C, strain ROT2, stronger effect = lower value 1.01 | locus YBR231C, strain swc5, stronger effect = lower value 1.02 | locus YBR279W, strain paf1, stronger effect = lower value 1 | locus YCL011C, strain gbp2, stronger effect = lower value 1.01 | locus YCL016C, strain dcc1, stronger effect = lower value 1.01 | locus YCL029C, strain bik1, stronger effect = lower value 1.02 | [2] 0.996 | locus YCL069W, strain vba3, stronger effect = lower value 1.01 | locus YCR088W, strain abp1, stronger effect = lower value 0.993 | locus YDL005C, strain med2, stronger effect = lower value 0.998 | locus YDL035C, strain GPR1, stronger effect = lower value 0.997 | locus YDL040C, strain nat1, stronger effect = lower value 0.988 | locus YDL074C, strain BRE1, stronger effect = lower value 0.996 | locus YDL101C, strain DUN1, stronger effect = lower value 1.01 | locus YDL134C, strain PPH21, stronger effect = lower value 0.993 | locus YDL185W, strain tfp1, stronger effect = lower value 1.02 | locus YDL192W, strain arf1, stronger effect = lower value 1.01 | locus YDR001C, strain nth1, stronger effect = lower value 0.992 | locus YDR069C, strain doa4, stronger effect = lower value 1.04 | locus YDR101C, strain arx1, stronger effect = lower value 1 | locus YDR137W, strain rgp1, stronger effect = lower value 0.993 | locus YDR159W, strain sac3, stronger effect = lower value 1.02 | locus YDR162C, strain NBP2, stronger effect = lower value 1.01 | locus YDR195W, strain ref2 0.958 | locus YDR297W, strain sur2, stronger effect = lower value 1 | locus YDR318W, strain mcm21, stronger effect = lower value 1.01 | locus YDR334W, strain swr1, stronger effect = lower value 1.03 | locus YDR335W, strain msn5, stronger effect = lower value 1.01 | locus YDR388W, stronger effect = lower value 1.02 | locus YDR392W, strain spt3, stronger effect = lower value 0.966 | locus YDR502C, strain sam2, stronger effect = lower value 1.01 | locus YEL003W, strain gim4, stronger effect = lower value 1.01 | locus YEL037C, strain rad23, stronger effect = lower value 1.01 | locus YEL061C, strain CIN8 (second series), stronger effect = lower value 1.02 | locus YEL061C, strain CIN8, stronger effect = lower value 1 | [3] 1 | locus YER015W, strain faa2, stronger effect = lower value 1.01 | locus YER016W, strain bim1, stronger effect = lower value 0.97 | locus YER110C, stronger effect = lower value 1.03 | locus YER111C, strain swi4, stronger effect = lower value 1 | locus YER155C, strain BEM2 (second series), stronger effect = lower value 1.01 | locus YER155C, strain BEM2, stronger effect = lower value 1.01 | locus YER167W, strain BCK2, stronger effect = lower value 0.999 | locus YFR010W, strain ubp6, stronger effect = lower value 1.01 | locus YGL078C, strain dbp3, stronger effect = lower value 1.01 | locus YGL086W, strain mad1, stronger effect = lower value 1 | locus YGL167C, strain pmr1, stronger effect = lower value 1.01 | locus YGL173C, strain kem1, stronger effect = lower value 0.998 | locus YGL227W, strain vid30, stronger effect = lower value 1.01 | locus YGL240W, strain doc1, stronger effect = lower value 1.04 | locus YGL248W, strain PDE1, stronger effect = lower value 1.01 | locus YGL253W, strain hxk2, stronger effect = lower value 0.995 | locus YGR135W, strain pre9, stronger effect = lower value 1.01 | locus YGR252W, strain gcn5, stronger effect = lower value 0.989 | locus YHR013C, strain ard1, stronger effect = lower value 0.968 | locus YHR027C, strain rpn1, stronger effect = lower value 1 | locus YHR030C, strain SLT2, stronger effect = lower value 1.01 and 0.983 | locus YHR079C, strain IRE1 (second series), stronger effect = lower value 1.02 | locus YHR079C, strain IRE1, stronger effect = lower value 1.04 | locus YHR094C, strain hxt1, stronger effect = lower value 1.03 | locus YHR129C, strain ARP1, stronger effect = lower value 1 | locus YHR142W, strain chs7, stronger effect = lower value 0.998 | locus YHR200W, strain rpn10, stronger effect = lower value 1.03 | locus YIL066C, strain RNR3, stronger effect = lower value 1.01 | locus YIL073C, strain SPO22, stronger effect = lower value 1.04 | locus YIL125W, strain kgd1, stronger effect = lower value 1.02 | locus YIR030C, strain dcg1, stronger effect = lower value 1.01 | locus YJL092W, strain hpr5, stronger effect = lower value 1.01 | locus YJL095W, strain BCK1 (second series), stronger effect = lower value 1.01 | locus YJL095W, strain BCK1, stronger effect = lower value 1.02 and 1.03 | locus YJL115W, strain asf1, stronger effect = lower value 1.02 | locus YJL129C, strain trk1, stronger effect = lower value 1.01 | locus YJL134W, strain LCB3, stronger effect = lower value 0.999 | locus YJL154C, strain vps35, stronger effect = lower value 1.01 | locus YJL164C, strain tpk1, stronger effect = lower value 0.981 | locus YJL166W, strain qcr8, stronger effect = lower value 1.02 | locus YJL168C, strain set2, stronger effect = lower value 1.02 | locus YJL187C, strain SWE1 (second series), stronger effect = lower value 1.02 | locus YJL187C, strain SWE1, stronger effect = lower value 1.01 | locus YJR043C, strain POL32, stronger effect = lower value 0.988 | locus YJR066W, strain TOR1, stronger effect = lower value 0.974 | [4] 1.01 | locus YKL009W, strain mrt4, stronger effect = lower value 1.02 | locus YKL068W, stronger effect = lower value 1.01 | locus YKL085W, strain MDH1 (second series), stronger effect = lower value 1 | locus YKL085W, strain MDH1, stronger effect = lower value 1 | locus YKL160W, strain elf1, stronger effect = lower value 1 | locus YKR001C, strain vps1, stronger effect = lower value 1.01 | locus YKR026C, strain gcn3, stronger effect = lower value 1.06 | locus YKR091W, strain srl3, stronger effect = lower value 0.999 | locus YLL001W, strain dnm1, stronger effect = lower value 1.01 | locus YLL026W, stronger effect = lower value 1 | locus YLL041C, strain sdh2, stronger effect = lower value 0.987 | locus YLR027C, strain aat2, stronger effect = lower value 1.01 | locus YLR039C, strain RIC1, stronger effect = lower value 1 | locus YLR058C, strain SHM2, stronger effect = lower value 1.01 | locus YLR102C, strain apc9, stronger effect = lower value 1.02 | locus YLR113W, strain HOG1, stronger effect = lower value 1.02 | locus YLR221C, strain rsa3, stronger effect = lower value 1.01 | locus YLR258W, strain gsy2, stronger effect = lower value 1 | locus YLR262C, strain YPT6 (second series), stronger effect = lower value 1 | locus YLR262C, strain YPT6, stronger effect = lower value 1.04 | locus YLR268W, strain sec22, stronger effect = lower value 1.02 | locus YLR320W, strain mms22, stronger effect = lower value 0.992 | locus YLR330W, strain CHS5, stronger effect = lower value 1 | locus YLR342W, strain FKS1 (second series), stronger effect = lower value 0.982 | locus YLR342W, strain FKS1, stronger effect = lower value 1.02 | locus YLR357W, strain rsc2, stronger effect = lower value 0.998 | locus YLR370C, strain arc18, stronger effect = lower value 1.01 | locus YLR371W, strain rom2, stronger effect = lower value 1.01 | locus YLR384C, strain iki3, stronger effect = lower value 1 | locus YLR418C, strain cdc73, stronger effect = lower value 1.01 | locus YML016C, strain PPZ1, stronger effect = lower value 1.01 | locus YML032C, strain rad52, stronger effect = lower value 1.01 | locus YML120C, strain ndi1, stronger effect = lower value 1.02 | locus YML124C, strain tub3, stronger effect = lower value 1.02 | locus YMR058W, strain fet3, stronger effect = lower value 1.02 | locus YMR078C, strain ctf18, stronger effect = lower value 1.02 | locus YMR125W, strain sto1, stronger effect = lower value 0.998 | locus YMR129W, stronger effect = lower value 1.01 | locus YMR205C, strain PFK2, stronger effect = lower value 0.998 | locus YMR223W, strain ubp8, stronger effect = lower value 1.01 | locus YMR231W, strain pep5, stronger effect = lower value 1 | [5] 0.997 | locus YMR307W, strain GAS1, stronger effect = lower value 1.02 and 1.01 | locus YNL067W, strain RPL9B, stronger effect = lower value 1.02 | locus YNL071W, strain lat1, stronger effect = lower value 1.02 | [6] 1.03 | [7] 1.01 | locus YNL183C, strain NPR1, stronger effect = lower value 0.977 | [8] 1.01 | locus YNL209W, strain ssb2, stronger effect = lower value 0.998 | [9] 0.994 | locus YNL233W, strain BNI4, stronger effect = lower value 1.01 | locus YNL248C, strain rpa49, stronger effect = lower value 1.04 | locus YNL250W, strain rad50, stronger effect = lower value 1.01 | locus YNL271C, strain bni1, stronger effect = lower value 1.02 | locus YNL298W, strain CLA4, stronger effect = lower value 1.01 | locus YNL307C, strain MCK1, stronger effect = lower value 1.03 | locus YNL322C, strain KRE1 (second series), stronger effect = lower value 0.993 | locus YNL322C, strain KRE1, stronger effect = lower value 1.01 | locus YNR049C, strain mso1, stronger effect = lower value 1.02 | locus YNR052C, strain pop2, stronger effect = lower value 1.02 | locus YOL006C, strain TOP1, stronger effect = lower value 1.05 | locus YOL012C, strain htz1 0.934 | locus YOL147C, strain pex11, stronger effect = lower value 1.01 | locus YOR001W, strain rrp6, stronger effect = lower value 1.05 | locus YOR061W, strain CKA2, stronger effect = lower value 1.01 | locus YOR069W, strain VPS5, stronger effect = lower value 1 | locus YOR070C, strain gyp1, stronger effect = lower value 0.996 | locus YOR080W, strain dia2, stronger effect = lower value 1.02 | [10] 1.04 | locus YOR083W, strain WHI5, stronger effect = lower value 1.05 | locus YOR106W, strain vam3, stronger effect = lower value 1.03 | locus YOR136W, strain idh2, stronger effect = lower value 1.02 | locus YOR144C, strain elg1, stronger effect = lower value 1.01 | locus YOR184W, strain ser1, stronger effect = lower value 1.01 | locus YOR231W, strain MKK1, stronger effect = lower value 1.03 | locus YOR265W, strain rbl2, stronger effect = lower value 1.01 | locus YOR270C, strain vph1, stronger effect = lower value 1.08 | locus YOR290C, strain snf2, stronger effect = lower value 0.993 | locus YOR316C, strain cot1, stronger effect = lower value 1.01 | locus YPL051W, strain arl3, stronger effect = lower value 1.01 | locus YPL078C, strain atp4, stronger effect = lower value 1.03 | locus YPL106C, strain sse1, stronger effect = lower value 1.01 | locus YPL240C, strain hsp82, stronger effect = lower value 1 | [11] 1 | locus YPL256C, strain CLN2, stronger effect = lower value 1 | locus YPR119W, strain clb2, stronger effect = lower value 1.02 | locus YPR141C, strain kar3, stronger effect = lower value 1.03 | locus YPR163C, strain tif3, stronger effect = lower value 1.03 | locus YPR167C, strain met16, stronger effect = lower value 1.02 | strain wtn01, stronger effect = lower value 1
